Shown are actives, neighbours in structure and some others; about 4.5% of the full set was active somewhere.
dFosB act – activators of delta FosB homodimer, primary screen, biochemical, fluorescence polarization, TAMRA-CDK5 oligo, single point; purified delta FosB; percent of positive-control signal above neutral wells; activation, % at 25 µM; 0.99% of 340,000 active; AID 493131, 2011;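 active = mean activation above about 17%, with every replicate also reaching it, limit read from the data, passing the limit was not always enough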
NR3A LBD binder – binders of NR3A ligand-binding domain, primary screen, biophysical, differential scanning fluorimetry, uHTS. NR3A LBD differential scanning fluorimetry, Tm shift; 0% = protein alone, 100% = glycine-bound protein. Tm shift relative to glycine control, % at 25 µM. AID 1259313, 2017. 2.5% of 340,000 active. Glutamate receptor ionotropic, NMDA 3A (GRIN3A) ligand-binding domain;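 active = melting temperature shift of at least 10% of the positive control shift, at one fixed dose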
Rpn11 inh – Rpn11 (PSMD14) deubiquitinase inhibitors, primary screen, biochemical, fluorescence polarization, uHTS; 0.59% of 360,000 active; 26S proteasome non-ATPase regulatory subunit 14 (Homo sapiens), O00487; inhibition, % at 20 µM; human 26S proteasome, Ub4-pepOG fluorescence polarization; 20S core pre-blocked with epoxomicin; AID 588493, 2011;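 active = inhibition at 20 µM, scaled to each plate's controls, above about 33%, limit read from the data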
Target sequence (O00487 whole entry, looked up): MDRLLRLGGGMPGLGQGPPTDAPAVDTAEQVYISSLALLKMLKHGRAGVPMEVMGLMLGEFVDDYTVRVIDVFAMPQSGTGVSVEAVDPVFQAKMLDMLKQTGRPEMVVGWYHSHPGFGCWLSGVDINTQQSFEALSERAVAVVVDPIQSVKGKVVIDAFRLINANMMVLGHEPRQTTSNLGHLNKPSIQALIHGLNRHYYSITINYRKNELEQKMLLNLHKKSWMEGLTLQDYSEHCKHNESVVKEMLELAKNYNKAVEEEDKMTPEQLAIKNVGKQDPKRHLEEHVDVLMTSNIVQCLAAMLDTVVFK
TPT1 inh – Candida albicans TPT1 enzyme inhibitors, primary screen, biochemical, fluorescence polarization; tRNA 2'-phosphotransferase TPT1 (Candida albicans SC5314); recombinant caTPT1, FP RNA substrate dephosphorylation; inhibition, % at 5 µM; 0.81% of 300,000 active; AID 1962, 2009;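 active = inhibition above the mean of all tested compounds plus 3 SD, set per screening campaign, cut at about 24% in these data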;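 also: plate controls were DMSO alone for no effect and ferristatin control at 100 nM for full effect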
ZTA counter – ZTA (EBV) inhibition in EBNA-1 counter-screen. P03206. ZTA-DNA binding, fluorescence polarization. inhibition, % at 11 µM. 0.15% of 320,000 active; in the data active = inhibition above about 33%
EBNA-1 inhibitor – EBNA-1 DNA-binding inhibitors, primary screen, biochemical, fluorescence polarization; inhibition, % at 14.8 µM; 0.34% of 300,000 active; in the data active = inhibition above about 28%
Starred values were filed as active, the others as inactive; . = no result given; ! = repeats disagree.

SMILES	dFosB act	NR3A LBD binder	Rpn11 inh	TPT1 inh	ZTA counter	EBNA-1 inhibitor
COc1ccc(-n2nc(C(=O)NCC(=O)Nc3cc(OC)c(OC)c(OC)c3)c3ccccc3c2=O)cc1Cl	21.4*	0.5	4.4	1.1	-26.1	6.3
CCCOc1ccc(-c2c(C(=O)N/N=C/c3ccc(OC)cc3)nnn2-c2nonc2N)cc1	15.6	10.4*	-2.9	2.3	-2.6	9.7
CSCCC(NC(=O)c1ccc(C)o1)C(=O)O (stereo unspecified)	-2.4	15.5*	-0.5	-2.9	2.3	-9.7
COc1ccc(/C=N/OC(=O)Nc2ccc(Cl)cc2)c(OC)c1	-4.0	10.3*	-5.8	-4.8	2.9	-6.9
CNC(=S)N/N=C/c1ccc(-c2ccc(Cl)c([N+](=O)[O-])c2)o1	-4.6	7.5	0.3	1.9	-0.7	-8.2
N#CCC(=O)N/N=C/c1cn(Cc2ccccc2C#N)c2ccccc12	-12.3	9.6	-4.4	2.3	16.7	14.2
C/C(=C\CNc1ncnc2nc[nH]c12)CO	-3.6	-0.5	-5.5	-3.9	-3.6	2.0
Cc1ccc(NC(=O)c2ccc(N3C(=O)C4CC=C(Cl)CC4C3=O)cc2)cc1 (stereo unspecified)	-0.7	26.3*	10.0	-0.5	6.0	8.0
COc1ccc(NC(=O)c2ccc(S(=O)(=O)N(C)C)cc2)cc1OC	-2.4	20.2*	0.6	-4.3	9.4	-7.2
O=C(Nc1nccs1)c1ccc(Cl)c([N+](=O)[O-])c1	3.9	-0.9	2.8	-1.2	-3.5	-15.9
CCOc1ccccc1NC(=O)c1oc2ccccc2c1NC(=O)C1CC1	-6.1	0.5	1.0	-4.2	-2.4	0.3
COc1cccc(C2CC(=O)Nc3cc(C)c(C)cc32)c1 (stereo unspecified)	.	.	3.8	.	.	.
O=C(O)c1ccccc1C=NNc1ccc([N+](=O)[O-])cn1	-5.6	0.2	1.5	.	.	.
COc1ccccc1NC(=O)c1cc2c(=O)n(C)c3ccccc3c2n1C	-16.1	1.8	8.2	20.1	5.0	7.0
Cc1noc(-c2ccc(C(F)(F)F)cc2)c1NC(=O)Nc1ccc(Cl)cc1	.	30.1*	0.7	-0.9	-0.4	0.2
Cc1cccc(NC(=O)CCCCC(=O)Nc2cccc(C)c2)c1	.	0.5	-2.7	-1.8	16.7	4.5
O=C1NC(=S)S/C1=C\c1coc2ccc(O)cc2c1=O	2.3	5.8	-1.1	7.7	45.4*	11.5
O=C1CC2(CCN(C(=O)C(=O)c3c[nH]c4ccccc34)CC2)Oc2ccccc21	-16.4	-3.4	-2.4	-3.0	2.6	-4.5
O=C(CCCN1C(=O)c2ccccc2C1=O)NCCc1ccc(OC(F)F)cc1	-2.2	8.0	2.9	-3.6	-8.0	2.4
Cc1ccc(S(=O)(=O)Nc2ccc(N=Nc3ccc(O)cc3)cc2)cc1	-8.4	14.0*	4.0	1.2	-9.5	-8.3
Cc1[nH]nc(SCC(=O)Nc2ccc(C#N)cc2)c1[N+](=O)[O-]	-6.1	30.6*	4.7	6.2	-2.3	-9.2
CC(=O)c1ccc(S(=O)(=O)N2CCC(C(=O)Nc3ncc(C)s3)CC2)cc1	2.2	3.0	0.9	.	.	.
COc1ccc(C2CC(c3ccccc3Cl)=NN2c2ccc(S(N)(=O)=O)cc2)cc1 (stereo unspecified)	-0.1	11.4*	3.3	.	.	.
CC(C)NCC(=O)Nc1c2c(nc3ccccc13)CCC2	-1.0	-1.5	-0.5	0.6	5.0	-8.8
Nc1nonc1-n1nnc(C(=O)N/N=C/c2ccoc2)c1CSc1ccccc1	-5.1	16.1*	-3.0	-3.1	-1.9	0.9
Cc1snc(SCc2ccc(F)cc2)c1C#N	-7.1	-0.2	0.7	-2.2	-8.4	-8.8
CC(=O)Nc1ccc(S(=O)(=O)Nc2nc3ccccc3nc2Nc2cccc(O)c2)cc1	-7.4	19.2*	0.5	3.4	1.8	-2.9

Screens: PubChem, several laboratories
